Growth data for 13 compounds are collected here from PubChem BioAssay (NCI).

Test systems include DU-145 prostate; K-562 leukemia; MALME-3M melanoma; MDA-MB-231 breast; RXF 393 renal; SF-268 CNS; SF-295 CNS; SF-539 CNS; UACC-257 melanoma; M14 melanoma.
Holding throughout (assay): NCI-60 one-dose screen, 48 h (100 = growth as untreated, 0 = no growth, -100 = all killed)
Settings in all cases: 10 µM unless noted

The panel holds about 83,000 compounds, 20% with a hit somewhere; the sample as a whole holds those more often.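 Activity criterion: percent growth below 10, measured after cells in 96-well plates were exposed to a single compound concentration for 48 hours.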 A number with no mark means an inactive call. Calls of active or inactive are those of the source.

`Oc1c(Cl)cc(Cl)c2ccc(Cn3cc(-c4cc(F)cc(F)c4)nn3)nc12`: the growth was 58.5% with DU-145 prostate; 7.96% (active) with K-562 leukemia; 37.2% with MALME-3M melanoma; 97.9% in the test with MDA-MB-231 breast; 25.6% with RXF 393 renal; 97.2% in the test on SF-268 CNS. Moreover, the growth was 100% in the test with SF-295 CNS, 65.8% with SF-539 CNS, 60.4% in the test on UACC-257 melanoma and 61.5% in the test on M14 melanoma.

On to `CS(=O)(=O)Nc1cc(-c2ccc3ncnc(Nc4c(Cl)ccc5c4OCO5)c3c2)cnc1Cl`, for which the growth in the test on DU-145 prostate is 6.12% (active); in the test on K-562 leukemia, 13.6%; with MALME-3M melanoma, -29% (active); in the test with MDA-MB-231 breast it was 1.01% (active); with RXF 393 renal it was -45.8% (active); with SF-268 CNS, -21.5% (active). Further, the growth was -29.8% (active) in the test on SF-295 CNS, -36.9% (active) with SF-539 CNS, -3.47% (active) in the test on UACC-257 melanoma and -9.85% (active) in the test on M14 melanoma.

On to `COc1ccc(-c2nc3c(c(-c4ccccc4)nn3-c3ccccc3)c(-c3ccc(N4CCOCC4)cc3)c2C#N)cc1`, for which the growth was 106% in the test on DU-145 prostate; 96.9% with K-562 leukemia; 103% in the test with MALME-3M melanoma; 107% in the test with MDA-MB-231 breast; 38.6% in the test with RXF 393 renal; 112% in the test on SF-268 CNS. Moreover, the growth in the test on SF-295 CNS was 91.6%; with SF-539 CNS it was 85.9%; with UACC-257 melanoma, 101%; in the test with M14 melanoma, 101%.

For the compound `CCNc1cc(-c2cccc(OC(F)(F)F)c2)nc2ccc(N3CCCC3)cc12`, the growth is 28.6% in the test on DU-145 prostate; 4.34% (active) in the test with K-562 leukemia; -32.2% (active) with MALME-3M melanoma; 15.3% in the test with MDA-MB-231 breast; 33.7% with RXF 393 renal; 48.8% in the test on SF-268 CNS. The growth is 23.6% with SF-295 CNS, 48.9% in the test on SF-539 CNS, 11.1% in the test with UACC-257 melanoma and 7.92% (active) in the test with M14 melanoma.

`C=CC(=O)NCc1ccc(Nc2nccc(-c3ccc(N4CCCC4)c(C#N)c3)n2)cc1`: the growth in the test on DU-145 prostate was 46.3%; in the test with K-562 leukemia, 21%; with MALME-3M melanoma, 44.9%; in the test on MDA-MB-231 breast, 75.6%; with RXF 393 renal it was -1.91% (active); in the test with SF-268 CNS, 49.7%. Besides, the growth in the test with SF-295 CNS is 22.9%; in the test on SF-539 CNS, 28%; in the test with UACC-257 melanoma it was 39.8%; in the test with M14 melanoma, 36.1%.

Regarding `N#C/C(=C\c1ccc2ccccc2c1)c1cc2ccccc2[nH]1`, the growth in the test with DU-145 prostate was 59.5%; in the test with K-562 leukemia, 19.4%; in the test on MALME-3M melanoma, 45%; in the test with MDA-MB-231 breast, 41.5%; with RXF 393 renal it was 29.3%; in the test on SF-268 CNS it was 54.2%. Also, the growth was 33% in the test on SF-295 CNS, 32.9% in the test on SF-539 CNS, 63.2% in the test on UACC-257 melanoma and 18% in the test on M14 melanoma.

In the case of `CN(Cc1ccc(C(F)(F)F)cc1)CC(O)C(=O)Nc1ccc(Cl)cc1` (stereo not given), the growth in the test on DU-145 prostate is -51.4% (active); in the test with K-562 leukemia, -36% (active); in the test with MALME-3M melanoma it was 12.8%; in the test with MDA-MB-231 breast, 26%; in the test with RXF 393 renal, 12.9%; with SF-268 CNS it was 31.9%. In addition, the growth is -69.5% (active) in the test with SF-295 CNS, 21.9% in the test on SF-539 CNS, 1.78% (active) in the test with UACC-257 melanoma and -49.8% (active) in the test with M14 melanoma.

For the compound `COc1cc(C(=O)n2nc(N3CCN(C)CC3)c3cc(N)ccc32)cc(OC)c1OC`, the growth is 22.5% in the test on DU-145 prostate; 10.4% in the test with K-562 leukemia; 65.3% in the test with MALME-3M melanoma; 50.3% with MDA-MB-231 breast; -13.3% (active) with RXF 393 renal; 47.2% with SF-268 CNS. In addition, the growth is 4.42% (active) in the test on SF-295 CNS, -14.1% (active) in the test with SF-539 CNS, 85.3% in the test on UACC-257 melanoma and 2.63% (active) in the test with M14 melanoma.

Regarding `O=c1oc2c(cnc3ccccc32)cc1-c1ccsc1`, the growth was 104% with DU-145 prostate; 92.8% with K-562 leukemia; 101% in the test with MALME-3M melanoma; 101% in the test on MDA-MB-231 breast; 105% in the test with RXF 393 renal; 94.6% in the test on SF-268 CNS. Also, the growth is 103% in the test on SF-295 CNS, 93.4% in the test with SF-539 CNS, 101% in the test on UACC-257 melanoma and 101% in the test on M14 melanoma.

`OCCOCCN(Cc1ccccn1)Cc1cc(I)cc(I)c1O`: the growth was 87.8% in the test with DU-145 prostate; 107% in the test on K-562 leukemia; 87.8% in the test on MALME-3M melanoma; 96% in the test on MDA-MB-231 breast; 81.1% in the test with RXF 393 renal; 81.4% in the test with SF-268 CNS. The growth in the test with SF-295 CNS is 59.3%; with SF-539 CNS, 90.8%; in the test on UACC-257 melanoma, 104%; in the test with M14 melanoma, 81.1%.

`CCOC(=O)C#Cc1c(C(=O)OCC)nnn1[C@@H]1O[C@H](CO)[C@H]2OC3(CCCCC3)O[C@H]21`: the growth in the test with DU-145 prostate was 52.1%; with K-562 leukemia it was 5.02% (active); in the test with MALME-3M melanoma, 55.1%; in the test on MDA-MB-231 breast it was 95.6%; with RXF 393 renal it was 9.92% (active); with SF-268 CNS it was 94.6%. Moreover, the growth in the test on SF-295 CNS was 101%; in the test on SF-539 CNS, 81.1%; with UACC-257 melanoma, 46.8%; in the test with M14 melanoma it was 59.4%.

In the case of `CCOC(=O)c1cc(C(=O)c2cc(OC)c(OC)c(OC)c2)n2ccc(-c3ccncc3)cc12`, the growth is 103% with DU-145 prostate; 98.7% with K-562 leukemia; 87.5% with MALME-3M melanoma; 70.2% in the test with MDA-MB-231 breast; 95.3% in the test with RXF 393 renal; 96.4% in the test with SF-268 CNS. The growth in the test on SF-295 CNS is 113%; in the test with SF-539 CNS, 93.9%; in the test on UACC-257 melanoma it was 80.8%; in the test with M14 melanoma, 101%.

Take `Cc1cnc(C(=O)NNc2nc3sc4c(c3c(=O)n2C)C(C)CCC4)cn1` (stereo not given): the growth in the test with DU-145 prostate is 7.49% (active); in the test on K-562 leukemia, 6.51% (active); in the test with MALME-3M melanoma, -22.3% (active); in the test with MDA-MB-231 breast it was -3.01% (active); with RXF 393 renal, -12.6% (active); in the test on SF-268 CNS it was 5.92% (active). In addition, the growth was 8.03% (active) with SF-295 CNS, -21.1% (active) in the test with SF-539 CNS, -11.3% (active) in the test on UACC-257 melanoma and -15.7% (active) in the test with M14 melanoma.
